The values below come from ChEMBL document CHEMBL3988442, “University of Dundee, Small-Polar-MMV Screening Library” (2021).

Design in all cases: scale not given: direction of the effect not stated beside the values
The target of assay [1] is Protein translocase subunit SecA (Escherichia coli (strain K12)) (UniProt P10408). The experiment in a line: Assay to Identify E. coli SecA ATPase Inhibitors. Type of assay: functional. Particulars: 30 µM.
Assay [2] deals with T1, Ubiquitin-activating enzyme e1, putative (Leishmania donovani (strain BPK282A1)) (UniProt E9BSI1).
T1 sequence (whole entry): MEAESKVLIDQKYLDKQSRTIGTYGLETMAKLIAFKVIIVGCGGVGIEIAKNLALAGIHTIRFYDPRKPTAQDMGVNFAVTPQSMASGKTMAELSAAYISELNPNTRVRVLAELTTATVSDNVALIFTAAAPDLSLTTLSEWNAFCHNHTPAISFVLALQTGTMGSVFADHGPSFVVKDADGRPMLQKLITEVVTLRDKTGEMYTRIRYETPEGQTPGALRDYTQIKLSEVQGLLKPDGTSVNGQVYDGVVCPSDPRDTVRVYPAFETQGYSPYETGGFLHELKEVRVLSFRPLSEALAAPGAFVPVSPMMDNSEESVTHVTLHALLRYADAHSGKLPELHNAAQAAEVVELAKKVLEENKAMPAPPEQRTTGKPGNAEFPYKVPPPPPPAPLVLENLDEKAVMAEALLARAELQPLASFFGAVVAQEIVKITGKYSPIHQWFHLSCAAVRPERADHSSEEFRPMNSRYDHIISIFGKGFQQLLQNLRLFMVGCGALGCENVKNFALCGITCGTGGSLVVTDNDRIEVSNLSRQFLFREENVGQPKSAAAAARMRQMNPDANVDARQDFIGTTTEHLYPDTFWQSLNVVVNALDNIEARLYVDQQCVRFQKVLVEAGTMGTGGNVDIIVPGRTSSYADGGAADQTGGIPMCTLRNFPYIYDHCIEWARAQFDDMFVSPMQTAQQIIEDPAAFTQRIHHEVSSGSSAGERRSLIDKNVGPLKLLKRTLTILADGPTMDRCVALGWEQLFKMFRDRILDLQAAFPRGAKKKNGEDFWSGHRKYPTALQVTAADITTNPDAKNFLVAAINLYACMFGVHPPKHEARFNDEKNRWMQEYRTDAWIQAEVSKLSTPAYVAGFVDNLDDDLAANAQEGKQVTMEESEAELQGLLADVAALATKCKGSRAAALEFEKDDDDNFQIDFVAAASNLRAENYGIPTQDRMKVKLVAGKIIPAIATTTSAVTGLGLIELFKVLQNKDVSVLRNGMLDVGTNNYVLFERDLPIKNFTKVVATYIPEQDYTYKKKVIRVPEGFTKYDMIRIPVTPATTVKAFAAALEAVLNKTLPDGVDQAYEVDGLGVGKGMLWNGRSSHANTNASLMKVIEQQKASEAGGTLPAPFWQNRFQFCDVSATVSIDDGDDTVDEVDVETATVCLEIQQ
The experiment in a line: Leishmania donovani Ubiquitin Activating Enzyme (LdE1). It is filed as functional. Particulars: 30 µM.

The target of assay [3] is Sialic acid-binding Ig-like lectin 9 (Homo sapiens) (UniProt Q9Y336). The experiment in a line: Hs-Siglec9 ALPHAscreen SOP 20170721. Particulars: 10 µM.
Sialic acid-binding Ig-like lectin 9 (Homo sapiens), sequence (Q9Y336 whole entry): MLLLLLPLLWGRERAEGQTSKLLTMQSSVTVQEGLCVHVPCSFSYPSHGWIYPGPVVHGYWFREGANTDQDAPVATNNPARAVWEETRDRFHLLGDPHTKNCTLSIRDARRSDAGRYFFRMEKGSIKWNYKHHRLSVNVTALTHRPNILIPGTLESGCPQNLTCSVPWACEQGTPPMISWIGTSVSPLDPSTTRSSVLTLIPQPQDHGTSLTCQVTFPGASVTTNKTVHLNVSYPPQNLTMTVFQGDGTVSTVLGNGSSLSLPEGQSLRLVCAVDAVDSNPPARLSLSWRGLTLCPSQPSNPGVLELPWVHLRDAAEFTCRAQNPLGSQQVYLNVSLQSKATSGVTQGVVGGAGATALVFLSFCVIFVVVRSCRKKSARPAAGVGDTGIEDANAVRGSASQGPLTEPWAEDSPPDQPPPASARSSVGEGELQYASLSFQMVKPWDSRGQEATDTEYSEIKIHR
The test system of the next assay is Trypanosoma cruzi. The experiment in a line: Trypanosoma cruzi phosphomannomutase and mannose-1-phosphate guanylyltransferase assay. It is filed as functional. Particulars: 10 µM.
Assay [4] addresses T2, Arginase-2, mitochondrial (Homo sapiens) (UniProt P78540).
T2 sequence (whole entry): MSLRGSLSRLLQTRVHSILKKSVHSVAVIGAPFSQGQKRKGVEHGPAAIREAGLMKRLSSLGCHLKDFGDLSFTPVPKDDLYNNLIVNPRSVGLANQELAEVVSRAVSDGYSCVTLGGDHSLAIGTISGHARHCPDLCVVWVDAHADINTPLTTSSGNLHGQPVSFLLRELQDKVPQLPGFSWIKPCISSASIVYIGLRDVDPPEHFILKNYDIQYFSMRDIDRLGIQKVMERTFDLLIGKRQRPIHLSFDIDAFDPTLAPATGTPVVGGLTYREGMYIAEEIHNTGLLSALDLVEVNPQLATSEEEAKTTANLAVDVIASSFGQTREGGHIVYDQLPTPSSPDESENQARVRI
The experiment in a line: in vitro enzyme assay to detect the production of urea directly proportional to the activity of Arginase II. Note: in the data most compounds retested in dose-response had high values. It is filed as functional. The following applies: 33.3 µM.

The target of assay [5] is T3, Proteasome subunit beta (Trypanosoma cruzi) (UniProt O96673).
T3 sequence (whole entry): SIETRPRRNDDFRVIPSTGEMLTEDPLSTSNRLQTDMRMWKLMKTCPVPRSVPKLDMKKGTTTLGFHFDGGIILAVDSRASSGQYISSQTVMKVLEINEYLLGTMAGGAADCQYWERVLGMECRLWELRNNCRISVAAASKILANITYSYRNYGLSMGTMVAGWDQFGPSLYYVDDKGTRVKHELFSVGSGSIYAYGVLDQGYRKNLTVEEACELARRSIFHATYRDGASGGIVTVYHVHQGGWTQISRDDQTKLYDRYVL
Description: Trypanosoma cruzi proteasome chymotrypsin-like activity (TcProtChymo) assay. Note: in the data most compounds retested in dose-response had high values. Type of assay: functional. The following applies: 9.37 µM.

The species named for the next assay is Homo sapiens. Description: To identify inhibition of the IFN signalling (Jak-Stat) pathway via expression of an eGFP reporter gene under the control of an IFN-stimulated response element (ISRE) containing MxA promoter. It is filed as functional. Particulars: 30 µM. In general terms: Reporter assays use an easily measured gene product as a stand-in for the process of interest.

The target of assay [6] is T4, Tyrosyl-tRNA synthetase, putative (Trypanosoma cruzi (strain CL Brener)) (UniProt Q4DSP6).
T4 sequence (whole entry): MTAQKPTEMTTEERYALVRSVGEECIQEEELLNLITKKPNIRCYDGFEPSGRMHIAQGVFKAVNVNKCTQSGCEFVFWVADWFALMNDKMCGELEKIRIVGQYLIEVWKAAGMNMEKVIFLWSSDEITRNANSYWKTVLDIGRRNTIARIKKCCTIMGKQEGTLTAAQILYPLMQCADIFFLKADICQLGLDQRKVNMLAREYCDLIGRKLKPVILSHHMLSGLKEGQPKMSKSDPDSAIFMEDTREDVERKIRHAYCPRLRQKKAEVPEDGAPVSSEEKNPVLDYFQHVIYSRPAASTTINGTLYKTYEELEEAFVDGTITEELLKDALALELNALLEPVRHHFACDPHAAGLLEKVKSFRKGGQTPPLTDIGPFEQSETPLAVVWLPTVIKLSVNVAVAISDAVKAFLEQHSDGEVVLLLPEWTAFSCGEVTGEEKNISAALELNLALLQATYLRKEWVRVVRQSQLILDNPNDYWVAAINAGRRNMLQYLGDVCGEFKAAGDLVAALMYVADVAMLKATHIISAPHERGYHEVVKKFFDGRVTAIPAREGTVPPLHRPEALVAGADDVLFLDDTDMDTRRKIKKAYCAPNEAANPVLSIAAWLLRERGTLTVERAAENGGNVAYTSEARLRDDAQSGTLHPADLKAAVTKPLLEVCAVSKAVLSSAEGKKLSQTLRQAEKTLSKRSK
The experiment in a line: Trypanosoma cruzi tyrosyl tRNA synthetase (TcYRS) _High Tyrosine SOP. Note: in the data most compounds retested in dose-response had high values. It is filed as functional. The following applies: 30 µM.

In assay [7] the target is T4, Tyrosyl-tRNA synthetase, putative (Trypanosoma cruzi (strain CL Brener)). Description: Trypanosoma cruzi tyrosyl tRNA synthetase (TcYRS) SOP. Type of assay: functional. The following applies: 30 µM.
The target of assay [8] is Chromo domain-containing protein 1 (Saccharomyces cerevisiae (strain ATCC 204508 / S288c) (Baker's yeast)) (UniProt P32657). Description: ScCHD-1 Enzyme Inhibition Assay. Note: in the data most compounds retested in dose-response had high values. Type of assay: functional. The following applies: 30 µM.
Chromo domain-containing protein 1 (Saccharomyces cerevisiae (strain ATCC 204508 / S288c) (Baker's yeast)), sequence (P32657 whole entry, the tested form may be a part): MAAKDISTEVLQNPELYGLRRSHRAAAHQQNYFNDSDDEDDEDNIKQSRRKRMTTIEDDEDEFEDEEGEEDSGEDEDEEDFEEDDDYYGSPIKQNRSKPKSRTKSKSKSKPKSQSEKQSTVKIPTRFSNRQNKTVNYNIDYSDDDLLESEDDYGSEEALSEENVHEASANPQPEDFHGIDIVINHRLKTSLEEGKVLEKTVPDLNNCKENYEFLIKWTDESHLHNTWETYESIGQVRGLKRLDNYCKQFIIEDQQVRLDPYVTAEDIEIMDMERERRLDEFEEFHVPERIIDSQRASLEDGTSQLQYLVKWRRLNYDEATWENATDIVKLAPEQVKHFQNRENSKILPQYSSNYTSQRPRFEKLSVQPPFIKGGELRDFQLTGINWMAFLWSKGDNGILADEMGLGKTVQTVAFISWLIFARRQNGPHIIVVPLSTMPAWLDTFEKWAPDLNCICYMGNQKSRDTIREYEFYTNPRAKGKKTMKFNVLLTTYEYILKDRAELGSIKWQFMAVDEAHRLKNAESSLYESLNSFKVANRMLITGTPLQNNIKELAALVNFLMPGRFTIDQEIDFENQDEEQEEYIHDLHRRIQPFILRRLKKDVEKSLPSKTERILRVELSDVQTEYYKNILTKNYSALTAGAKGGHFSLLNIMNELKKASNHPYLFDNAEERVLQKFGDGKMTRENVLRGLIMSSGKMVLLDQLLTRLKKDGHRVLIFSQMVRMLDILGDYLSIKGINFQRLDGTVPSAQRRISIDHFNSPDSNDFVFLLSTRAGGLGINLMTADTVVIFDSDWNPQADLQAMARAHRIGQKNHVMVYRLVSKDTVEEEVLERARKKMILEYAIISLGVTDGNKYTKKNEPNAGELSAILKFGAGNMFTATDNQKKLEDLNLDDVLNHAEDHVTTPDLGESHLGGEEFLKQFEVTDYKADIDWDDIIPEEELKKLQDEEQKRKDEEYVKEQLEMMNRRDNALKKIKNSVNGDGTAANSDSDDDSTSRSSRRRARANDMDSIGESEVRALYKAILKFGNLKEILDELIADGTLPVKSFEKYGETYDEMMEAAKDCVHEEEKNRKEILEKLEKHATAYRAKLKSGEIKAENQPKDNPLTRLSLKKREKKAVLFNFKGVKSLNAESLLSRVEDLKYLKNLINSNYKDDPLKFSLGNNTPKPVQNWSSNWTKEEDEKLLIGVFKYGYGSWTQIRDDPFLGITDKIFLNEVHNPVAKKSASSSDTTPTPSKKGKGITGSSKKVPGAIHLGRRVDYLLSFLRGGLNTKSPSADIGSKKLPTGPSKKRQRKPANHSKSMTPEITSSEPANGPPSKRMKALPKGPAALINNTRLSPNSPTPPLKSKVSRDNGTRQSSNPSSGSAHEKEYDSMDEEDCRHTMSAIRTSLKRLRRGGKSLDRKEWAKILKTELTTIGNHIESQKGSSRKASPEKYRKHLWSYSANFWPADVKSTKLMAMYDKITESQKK

For some assays here: Results with a measured potency or affinity are listed apart.

Protein translocase subunit SecA (Escherichia coli (strain K12)), sequence (P10408 whole entry): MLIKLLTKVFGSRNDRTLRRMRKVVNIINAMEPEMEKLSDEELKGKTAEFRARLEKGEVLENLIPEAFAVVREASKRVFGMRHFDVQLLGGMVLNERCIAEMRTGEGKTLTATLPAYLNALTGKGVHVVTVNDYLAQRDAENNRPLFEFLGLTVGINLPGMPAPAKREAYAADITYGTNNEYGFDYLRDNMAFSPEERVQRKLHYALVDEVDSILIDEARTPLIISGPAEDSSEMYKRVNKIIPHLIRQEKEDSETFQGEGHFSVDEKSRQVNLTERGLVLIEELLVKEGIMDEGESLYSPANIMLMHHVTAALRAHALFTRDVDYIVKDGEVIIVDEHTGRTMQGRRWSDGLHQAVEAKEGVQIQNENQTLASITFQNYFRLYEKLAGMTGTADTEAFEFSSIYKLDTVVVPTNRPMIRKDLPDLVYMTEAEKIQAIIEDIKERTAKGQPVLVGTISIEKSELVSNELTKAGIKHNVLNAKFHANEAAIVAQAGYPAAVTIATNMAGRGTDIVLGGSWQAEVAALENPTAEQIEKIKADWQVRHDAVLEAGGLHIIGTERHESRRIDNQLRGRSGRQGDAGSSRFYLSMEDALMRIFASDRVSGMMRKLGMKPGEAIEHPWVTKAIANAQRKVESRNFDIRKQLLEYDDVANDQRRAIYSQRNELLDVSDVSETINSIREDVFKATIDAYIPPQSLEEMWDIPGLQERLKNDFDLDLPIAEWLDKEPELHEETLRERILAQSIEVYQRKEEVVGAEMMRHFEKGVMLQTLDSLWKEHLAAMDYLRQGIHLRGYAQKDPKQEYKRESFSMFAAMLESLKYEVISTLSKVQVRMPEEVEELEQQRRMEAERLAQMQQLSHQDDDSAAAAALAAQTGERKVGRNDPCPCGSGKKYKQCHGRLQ

As for `CN1CCN(CCO)C(=O)C12CCN(Cc1ccsc1)CC2`, the Percent Effect in assay [1] is -2.2%; in assay [2] it was 9.09%; in assay [3], -2.51%; with Trypanosoma cruzi it was -1.88%; in assay [4], 1.83%; in assay [5], 13.5%. Besides, the Percent Effect was -2.12% in the assay filed under Homo sapiens, 3.87% in assay [6], 12.5% in assay [7] and -7.99% in [8].
With `Cc1cncc(C2CCCN(Cc3cccn3C)C2)n1` (stereo not given), the Percent Effect in [1] is -2.21%; in assay [2], 12%; in assay [3], 2.11%; in the assay on Trypanosoma cruzi, -0.592%; in assay [4], -6.64%; in [5], 10.5%. Further, the Percent Effect was 6.97% in the assay filed under Homo sapiens, 9.52% in assay [6], 12.5% in assay [7] and -15.4% in assay [8].
As to `COCc1nc(C(=O)N2CCCC(n3cccn3)C2)cs1` (stereo not given), the Percent Effect in assay [1] is -1.77%; in [2] it was 13%; in assay [3] it was 6.57%; with Trypanosoma cruzi, -4.29%; in [4] it was 2.25%; in assay [5], 8.6%. The Percent Effect in the assay listed under Homo sapiens was -4.23%; in [6], 2.94%; in assay [7], 16.5%; in [8], -6.38%.
As to `CCn1cc(CN2CCCC(c3[nH]ncc3S(C)(=O)=O)C2)cn1` (stereo not given), the Percent Effect was -3.37% in assay [1]; 14.7% in assay [2]; 8.19% in [3]; 2.56% in the assay on Trypanosoma cruzi; -0.885% in assay [4]; 7.55% in [5]. Also, the Percent Effect is -4.1% in the assay listed under Homo sapiens, 4.23% in [6], 15% in assay [7] and -23.9% in assay [8].
With `Cc1nccc(CN2CC[C@H](Oc3cccc(F)c3)[C@@](C)(O)C2)n1`, the Percent Effect in assay [1] was -2.64%; in assay [2], 14.7%; in assay [3], 6.31%; in the assay on Trypanosoma cruzi, -0.197%; in assay [4] it was 3.1%; in assay [5], 0.657%. Besides, the Percent Effect in the assay listed under Homo sapiens was 2.7%; in assay [6] it was 7.41%; in assay [7], 15%; in assay [8], -17.3%.
As to `O=C(NCc1cc[nH]n1)NCC(O)c1ccc(F)cc1F` (stereo not given), the Percent Effect in assay [1] was -0.475%; in assay [2] it was 8%; in assay [3], -0.795%; in the assay with Trypanosoma cruzi it was -4.82%; in assay [4], -0.444%; in [5] it was 7.38%. Further, the Percent Effect in the assay listed under Homo sapiens is -4.21%; in [6], 5.79%; in assay [7] it was 10.3%; in [8] it was -7.37%.
For the molecule `CC(=O)NC1CCCN(C(=O)NCc2cccnc2-n2cccn2)C1` (stereo not given), the Percent Effect is -4.23% in assay [1]; 10.7% in assay [2]; -0.777% in [3]; -6.22% in the assay with Trypanosoma cruzi; 6.21% in [4]; 11.4% in assay [5]. Moreover, the Percent Effect in the assay filed under Homo sapiens was 14.4%; in assay [6], 5.79%; in [7], 7.69%; in assay [8] it was -8.06%.
Regarding `CC(C)CN1CCC2(CCN(Cc3ccsc3)CC2)C1=O`, the Percent Effect in [1] was -2.7%; in assay [2] it was 11.7%; in assay [3], 1.92%; in the assay on Trypanosoma cruzi, 0.938%; in assay [4] it was 0.913%; in assay [5], 6.78%. Also, the Percent Effect is -29.8% in the assay listed under Homo sapiens, 8.7% in assay [6], 12.5% in assay [7] and 1.04% in assay [8].
Consider `COc1ccc(C(N)c2cccc(S(C)(=O)=O)c2)cc1` (stereo not given), for which the Percent Effect is -6.1% in assay [1]; 18.7% in assay [2]; 7.33% in assay [3]; 2.41% in the assay on Trypanosoma cruzi; -6.65% in [4]; 4.83% in assay [5]. Besides, the Percent Effect was 9.08% in the assay listed under Homo sapiens, 4.74% in [6], 15.4% in assay [7] and -12.4% in [8].
With `CC(C)N1CCO[C@H]2CN(C(=O)c3ccoc3)C[C@H]21`, the Percent Effect in [1] is -6.85%; in assay [2], 3.9%; in assay [3] it was -7.81%; in the assay with Trypanosoma cruzi it was -1.66%; in assay [4], 2.43%; in assay [5], 4.85%. Further, the Percent Effect in the assay listed under Homo sapiens came out at 0.754%; in [6], 5.79%; in assay [7], 10.3%; in assay [8] it was 3.83%.
Turning to `O=C(NCCCNc1ccccc1)c1scnc1Cl`, the Percent Effect in assay [1] is -4.57%; in [2] it was 13.3%; in assay [3] it was -2.42%; with Trypanosoma cruzi, -3.61%; in assay [4], 0.444%; in assay [5], 8.06%. Further, the Percent Effect was 24.4% in the assay listed under Homo sapiens, 3.68% in assay [6], 12.8% in assay [7] and -10.6% in assay [8].
